Assay results reported in the supplement of paper PMC10338343.
± gives the standard deviation.

test system: MILI (PIWIL2) piRISC loaded with L1MC piRNA (26 nt); assay: pre-steady-state target cleavage rate (min^-1); guide: L1MC piRNA 5'p-UAACUAAAUACUAUGCAAGCUGUAGG; MIWI and MILI are mouse PIWI proteins and EfPiwi is from a freshwater sponge; tags in brackets are library labels; higher = faster piRNA-guided slicing of the target; conditions: auxiliary factor: 500 nM mouse GTSF1
Experimental: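 Cleave-'n-Seq: a library of target RNAs (target site embedded in constant flanks, ACAGCATTCCGCGTTAGTGATATCCG... 5' flank; DNA-blocked outside the site) at 0.1 nM was incubated with 1 nM active mouse MILI or MIWI piRISC (synthetic 5'-monophosphorylated piRNA guide) with or without 500 nM mouse GTSF1 at 33 °C for 1 min to 16 h. Uncleaved targets were sequenced and normalised to non-target controls, and the pooled three trials were fitted to a burst-and-steady-state model to give the pre-steady-state cleavage rate (min^-1; k3 is constrained to at most 1e-4). Sequence is the target site only; target names encode pairing extent (gX:gY) and contiguous / 1-mismatch / 2-mismatch / bulge geometry. Fits with R² ≤ 0 are excluded.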

Sequence | pre-steady-state target cleavage rate
UCCUGGAACAGCUUGCAUAUUAUUUAGUUA | 0.0696 ± 0.008
UCCUGGAUGAGCUUGCAAAGUAUUAAGUUA | 0.0742 ± 0.012
UCCUGGAACUGCUUGCAUAGUAUUUAGUUA | 0.228 ± 0.016
UCCUCCUACAGCUUGCAUACUAAUUAGUUA | 0.0267 ± 0.0069
UCCUGCUACAGCUUGGAUAGUAUUUAGUUA | 0.296 ± 0.017
UCCUGGAAGAGCUUGCAUAGUAAUUAGUUA | 0.177 ± 0.015
UCCUGCUACACGCUUGCAUAGUAUUUAGUUA | 0.218 ± 0.032
UCCUGGAUGUGCAUGCAUAGUAUUUAGAUA | 0.146 ± 0.032
UCCUGGAUCAGCAUGCAUAGUAUUUAGAUA | 0.149 ± 0.017
UCCUGGAUCAGCUUGCAAAGUAUUUAGAAA | 0.0827 ± 0.015
UCCUCCUACAGCUUGCAUAGUAUUUGGUUA | 0.279 ± 0.024
UCCUGCAUCAGCUUGCAUAGUAUUUUCAAA | 0.118 ± 0.029
UCCUGGAACAGCAUGCAUAGUAUUAAGUUA | 0.219 ± 0.027
UCCUGCUACAGCUUGGUAAGUAUUUAGUUA | 0.131 ± 0.019
UCCUGGAUCAGCUAGCAUAGUUUUUAGUUA | 0.0366 ± 0.0073
UCCUGGUACAUCUUGCAUAGUAUUUAGUUA | 0.237 ± 0.018
UCCUGGUACAGCAUGCAUAGUAUUUUGUUA | 0.11 ± 0.022
UCCUGGAUGAGCUUGCAUUGUAUUUAGAAA | 0.0178 ± 0.0069
UCCUGGAUGACCUUGCAUUGUAUUUAGUUA | 0.0617 ± 0.0098
UCCUGGAUCAGGUAGCAUAGUAUUUAGUUA | 0.118 ± 0.013
UCCUGGAUGAGCAUGCAUAGUAUUUAGAUA | 0.166 ± 0.024
UCCUGGAACAGCUUGCAAUGUAUUUAGAAA | 0.0719 ± 0.018
UCCUCCUACAGCUUGCAUAGUAUUCUAGUUA | 0.316 ± 0.039
UCCUCCUUCAGCUUGCAUAGAAUUUAGUUA | 0.0772 ± 0.016

same assay, conditions: auxiliary factor: none (no GTSF1)

Sequence | pre-steady-state target cleavage rate
UCCUGGAUGAGCUUGCAAAGUAUUAAGUUA | 0.00449 ± 0.0026
UCCUGGAACUGCUUGCAUAGUAUUUAGUUA | 0.00612 ± 0.002
UCCUGCUACAGCUUGGAUAGUAUUUAGUUA | 0.0119 ± 0.0026
UCCUGGAUGUCGAACGUUAGUAUUUCGUUA | < 0.0001
UCCUGGAAGAGCUUGCAUAGUAAUUAGUUA | 0.00468 ± 0.0028
UCCUGCUACACGCUUGCAUAGUAUUUAGUUA | 0.00682 ± 0.0029
UCCUCCUACAGCUUGCAUAGUAUUUGGUUA | 0.00706 ± 0.0026
UCCUGGAACAGCAUGCAUAGUAUUAAGUUA | 0.00548 ± 0.0019
UCCUGCUACAGCUUGGUAAGUAUUUAGUUA | 0.00591 ± 0.0018
UCCUGGAUCAGCUAGCAUAGUUUUUAGUUA | 0.00382 ± 0.0025
UCCUGGUACAUCUUGCAUAGUAUUUAGUUA | 0.00962 ± 0.0032
UCCUGGUACAGCAUGCAUAGUAUUUUGUUA | 0.00364 ± 0.0034
UCCUGGAUGACCUUGCAUUGUAUUUAGUUA | 0.00446 ± 0.0029
UCCUGGAUCAGGUAGCAUAGUAUUUAGUUA | 0.00574 ± 0.0022
UCCUGGAUGAGCAUGCAUAGUAUUUAGAUA | 0.00498 ± 0.0025
UCCUCCUACAGCUUGCAUAGUAUUCUAGUUA | 0.00537 ± 0.0026
